Reference: PubChem BioAssay (Tox21)
“And” between values parts separate entries of the source, which are not always exact repeats. Identical values can stand only once. More than one record can exist for a structure, and the calls need not agree. The source made the active and inactive calls. Where a call stands in place of a potency, no number is given. Unless noted, calls come from the whole dose curve; as a rule, active = well fitted curve in the direction sought with a large enough effect in the repeat runs; inconclusive = weak or mixed curves; inactive = no such curve, though single readings can be large; an effect the other way counts as inactive or inconclusive.

Columns and labels:
[1] = qHTS assay to identify small molecule antagonists of the glucocorticoid receptor (GR) signaling pathway - cell viability counter screen (AID 720693); note: nearly all actives have a fitted effect of over 55% in size
[2] = qHTS assay to identify small molecule antagonists of the androgen receptor (AR) signaling pathway - cell viability counter screen (AID 743033; note: nearly all actives have a fitted effect of over 45% in size; note: potency is the fitted concentration of half-maximal effect)
[3] = biological target: Androgen receptor (Homo sapiens) (UniProt P10275); assay: qHTS assay to identify small molecule agonists of the androgen receptor (AR) signaling pathway (AID 743036; active = well fitted activation curve with a large enough effect in the signal ratio in the repeat runs, with a control signal flat, not every such curve was filed as active; inconclusive = weak or mixed curves, or effect the other way; inactive = no such curve, though single readings can be large or run the other way; the % refers to the signal ratio)
Procedure, shortened: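 AR-bla HEK293 cells, 2,000/well; 4 h preincubation 37C/5% CO2; compound (DMSO) 16 h at 37C; LiveBLAzer B/G FRET substrate 2 h RT; fluorescence intensity read-out.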

[4] = biological target: Androgen receptor (Homo sapiens) (UniProt P10275); assay: qHTS assay to identify small molecule agonists of the androgen receptor (AR) signaling pathway using the MDA cell line (AID 743040; note: nearly all actives have a fitted effect of over 20% in size)
Procedure, shortened: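 After a 5 h incubation at 37C and 0% CO2, MDA-kb2 reporter cells were dosed with compounds in DMSO and kept 16 h under the same conditions. Luciferase activity was then read as luminescence with ONE-Glo.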

[5] = qHTS assay to identify small molecule antagonists of the thyroid receptor (TR) signaling pathway (AID 743065); note: nearly all actives have a fitted effect of over 55% in size; note: potency is the fitted concentration of half-maximal effect
Procedure, shortened: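 Antagonism measured as loss of luciferase signal in GH3 cells stably carrying a TRE-luciferase reporter, co-treated with compound and T3 (1 nM final) for 23.5 h at 37 C. Viability was read in the same well by CellTiter-Fluor.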

[6] = qHTS assay to identify small molecule antagonists of the estrogen receptor alpha (ER-alpha) signaling pathway - cell viability counter screen (AID 743074; calls by dose curve;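 note: HEK293 cells carrying ER-alpha-UAS-bla reporter stimulated with 17beta-estradiol; nearly all actives have a fitted effect of over 45% in size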)
[7] = biological target: Estrogen receptor (Homo sapiens) (UniProt P03372); assay: qHTS assay to identify small molecule agonists of the estrogen receptor alpha (ER-alpha) signaling pathway (AID 743075; calls by dose curve; note: potency is the fitted concentration of half-maximal effect)
[8] = qHTS assay to identify small molecule antagonists of the estrogen receptor alpha (ER-alpha) signaling pathway using the BG1 cell line (AID 743080; calls by dose curve;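 note: BG1 cells stimulated with 17beta-estradiol alongside compound; nearly all actives have a fitted effect of over 25% in size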; note: potency is the fitted concentration of half-maximal effect)
Procedure, shortened: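 BG1-Luc-4E2 cells (endogenous full-length ER-alpha, stable 4×ERE-luciferase) were starved 5 days in phenol-red-free medium with 10% charcoal-stripped FBS, plated 24 h, then given compound plus 17beta-estradiol for 21.5 h at 37 C; ONE-Glo luminescence read after 30 min.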

[9] = qHTS assay to identify small molecule antagonists of the estrogen receptor alpha (ER-alpha) signaling pathway using the BG1 cell line - cell viability counter screen (AID 743081);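 note: compound given together with 17beta-estradiol as the ER stimulus; nearly all actives have a fitted effect of over 45% in size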
[10] = qHTS assay to identify small molecule antagonists of the androgen receptor (AR) signaling pathway using the MDA cell line - cell viability counter screen (AID 743041; note: nearly all actives have a fitted effect of over 45% in size; note: potency is the fitted concentration of half-maximal effect)
Procedure, shortened: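 R1881-driven MDA-kb2 AR-luc cells, 3,000/well, were dosed with library compounds for 16 h; cell health came from CellTiter-Fluor fluorescence in the reporter wells.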

[11] = qHTS assay to identify small molecule antagonists of the thyroid receptor (TR) signaling pathway - cell viability counter screen (AID 743064); note: nearly all actives have a fitted effect of over 50% in size; note: potency is the fitted concentration of half-maximal effect
Procedure, shortened: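 GH3.TRE-Luc cells, 4 h pre-plating; cpd + T3 1 nM final; 37 °C 23.5 h; CellTiter-Fluor 30 min; fluorescence read.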

[12] = system: thyroid hormone receptor (rat, GH3 cells); assay: qHTS assay to identify small molecule agonists of the thyroid receptor (TR) signaling pathway (AID 743066; calls by dose curve; note: potency is the fitted concentration of half-maximal effect)
[13] = biological target: Estrogen receptor (Homo sapiens) (UniProt P03372); assay: qHTS assay to identify small molecule antagonists of the estrogen receptor alpha (ER-alpha) signaling pathway (AID 743069; active = well fitted curve in the direction sought with a large enough effect in the signal ratio in the repeat runs, not every such curve was filed as active; inconclusive = weak or mixed curves, or effect the other way; inactive = no such curve, though single readings can be large or run the other way; the % refers to the signal ratio)
Procedure, shortened: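 Compound effects are measured against 17beta-estradiol stimulation in HEK293 cells with a UAS-controlled beta-lactamase reporter for ER-alpha. Exposure lasts 18 hr at 37C; LiveBLAzer B/G FRET substrate follows for 2 hr at room temperature.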

[14] = biological target: Estrogen receptor (Homo sapiens) (UniProt P03372); assay: qHTS assay to identify small molecule agonists of the estrogen receptor alpha (ER-alpha) signaling pathway using the BG1 cell line (AID 743079); conditions: BG1Luc4E2 cells, ERE-luciferase agonist, 22 h; activation: at 70.3 µM (top of the series); note: nearly all actives have a fitted effect of over 20% in size; note: potency is the fitted concentration of half-maximal effect
Aromatase (Homo sapiens) = Aromatase (Homo sapiens) (UniProt P11511); assay: qHTS assay to identify aromatase inhibitors (AID 743083); note: nearly all actives have a fitted effect of over 55% in size; note: potency is the fitted concentration of half-maximal effect
[15] = qHTS assay for identifying genotoxic compounds that show differential cytotoxicity against isogenic chicken DT40 cell lines with known DNA damage response pathways - wild type cell line (AID 743012); note: nearly all actives have a fitted effect of over 60% in size; note: potency is the fitted concentration of half-maximal effect
Procedure, shortened: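 First, wild type DT40 cells were plated at 300 per well and equilibrated about 0.5 h at 37 C/5% CO2. Next, compounds in DMSO were added and exposure lasted 40 h. Finally, CellTiter-Glo was added for 30 min at room temperature and luminescence recorded.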

[16] = qHTS assay for identifying genotoxic compounds that show differential cytotoxicity against isogenic chicken DT40 cell lines with known DNA damage response pathways - Rev3 mutant cell line (AID 743014); note: nearly all actives have a fitted effect of over 55% in size; note: potency is the fitted concentration of half-maximal effect
[17] = qHTS assay for identifying genotoxic compounds that show differential cytotoxicity against isogenic chicken DT40 cell lines with known DNA damage response pathways - Rad54/Ku70 mutant cell line (AID 743015); note: nearly all actives have a fitted effect of over 60% in size; note: potency is the fitted concentration of half-maximal effect
[18] = biological target: Androgen receptor (Homo sapiens) (UniProt P10275); assay: qHTS assay to identify small molecule antagonists of the androgen receptor (AR) signaling pathway (AID 743035; active = well fitted inhibition curve with a large enough effect in the signal ratio in the repeat runs, not every such curve was filed as active; inconclusive = weak or mixed curves, or effect the other way; inactive = no such curve, though single readings can be large or run the other way; the % refers to the signal ratio)
Procedure, shortened: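 Beta-lactamase FRET read (2 h RT incubation with LiveBLAzer B/G) following 16 h of compound plus R1881 treatment of AR-UAS-bla HEK293 cells, which had been pre-incubated 4 h at 37C.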

[19] = biological target: Androgen receptor (Homo sapiens) (UniProt P10275); assay: qHTS assay to identify small molecule antagonists of the androgen receptor (AR) signaling pathway using the MDA cell line (AID 743042; note: nearly all actives have a fitted effect of over 55% in size)
Procedure, shortened: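 Antagonist mode: compounds plus R1881 agonist added to MDA-kb2 AR-luc cells, incubated 16 h at 37C. Luciferase reporter luminescence quantified, with multiplexed CellTiter-Fluor readout for cell viability.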

Chain of Androgen receptor (Homo sapiens) (P10275 whole entry, looked up): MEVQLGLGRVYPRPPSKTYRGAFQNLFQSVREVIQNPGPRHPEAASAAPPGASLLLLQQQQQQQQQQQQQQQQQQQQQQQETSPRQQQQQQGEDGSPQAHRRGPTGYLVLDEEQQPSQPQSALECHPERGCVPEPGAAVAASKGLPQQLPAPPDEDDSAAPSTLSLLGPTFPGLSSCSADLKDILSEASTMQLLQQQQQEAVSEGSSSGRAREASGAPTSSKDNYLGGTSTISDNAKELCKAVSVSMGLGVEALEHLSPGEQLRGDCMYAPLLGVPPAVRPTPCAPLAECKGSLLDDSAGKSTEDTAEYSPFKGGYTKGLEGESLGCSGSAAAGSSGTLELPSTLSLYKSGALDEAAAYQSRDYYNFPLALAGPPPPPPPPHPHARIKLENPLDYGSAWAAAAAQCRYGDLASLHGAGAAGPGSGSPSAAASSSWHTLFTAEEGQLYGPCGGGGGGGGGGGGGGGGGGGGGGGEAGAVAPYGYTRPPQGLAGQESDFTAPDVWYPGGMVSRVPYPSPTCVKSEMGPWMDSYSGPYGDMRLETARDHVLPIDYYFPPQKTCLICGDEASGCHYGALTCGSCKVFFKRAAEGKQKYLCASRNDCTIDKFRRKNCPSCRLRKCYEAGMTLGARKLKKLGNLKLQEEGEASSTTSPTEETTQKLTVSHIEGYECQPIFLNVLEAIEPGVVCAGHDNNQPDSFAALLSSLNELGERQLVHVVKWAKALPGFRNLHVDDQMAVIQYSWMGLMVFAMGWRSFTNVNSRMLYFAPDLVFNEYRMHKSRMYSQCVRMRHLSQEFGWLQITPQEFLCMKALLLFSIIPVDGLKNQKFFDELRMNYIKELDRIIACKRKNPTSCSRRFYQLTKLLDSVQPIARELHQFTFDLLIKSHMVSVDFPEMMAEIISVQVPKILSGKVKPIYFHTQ
Chain of Aromatase (Homo sapiens) (P11511 whole entry, looked up): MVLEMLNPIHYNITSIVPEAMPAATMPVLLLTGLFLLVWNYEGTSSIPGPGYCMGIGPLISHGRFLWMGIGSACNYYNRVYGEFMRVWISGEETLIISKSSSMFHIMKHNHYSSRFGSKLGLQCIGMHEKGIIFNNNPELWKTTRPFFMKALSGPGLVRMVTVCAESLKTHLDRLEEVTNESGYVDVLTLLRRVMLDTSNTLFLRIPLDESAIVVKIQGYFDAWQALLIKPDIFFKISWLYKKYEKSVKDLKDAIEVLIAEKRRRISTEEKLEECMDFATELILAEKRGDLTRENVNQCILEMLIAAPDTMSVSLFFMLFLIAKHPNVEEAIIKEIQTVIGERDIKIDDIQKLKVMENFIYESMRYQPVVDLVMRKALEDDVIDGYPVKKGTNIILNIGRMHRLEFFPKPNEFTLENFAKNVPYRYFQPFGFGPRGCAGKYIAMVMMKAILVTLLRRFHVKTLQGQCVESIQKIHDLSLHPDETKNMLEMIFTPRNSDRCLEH
Chain of Estrogen receptor (Homo sapiens) (P03372 whole entry, looked up): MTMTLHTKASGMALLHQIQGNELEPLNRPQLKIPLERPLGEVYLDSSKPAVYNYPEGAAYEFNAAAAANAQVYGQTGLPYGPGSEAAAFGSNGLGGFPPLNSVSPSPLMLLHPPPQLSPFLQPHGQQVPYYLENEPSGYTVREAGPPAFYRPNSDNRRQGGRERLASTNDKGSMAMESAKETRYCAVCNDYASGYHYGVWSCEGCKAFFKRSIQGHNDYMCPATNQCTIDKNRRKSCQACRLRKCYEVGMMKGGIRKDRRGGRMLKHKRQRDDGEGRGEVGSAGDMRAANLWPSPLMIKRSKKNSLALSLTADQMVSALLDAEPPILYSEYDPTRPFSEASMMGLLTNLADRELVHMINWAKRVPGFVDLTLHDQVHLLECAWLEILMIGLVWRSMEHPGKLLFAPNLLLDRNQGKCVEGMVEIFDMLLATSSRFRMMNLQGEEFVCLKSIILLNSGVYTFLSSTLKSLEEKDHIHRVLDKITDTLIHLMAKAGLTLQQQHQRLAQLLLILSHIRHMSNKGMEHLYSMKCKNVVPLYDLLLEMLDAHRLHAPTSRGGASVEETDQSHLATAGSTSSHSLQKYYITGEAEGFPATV

SMILES	Potency [1]	Potency [2]	outcome [3]	outcome [4]	Potency [5]	Potency [6]	Potency [7]	Potency [8]	Potency [9]	Potency [10]	Potency [11]	Potency [12]	Potency [13]	Potency [14]	Potency (Aromatase (Homo sapiens))	Potency [15]	Potency [16]	Potency [17]	Potency [18]	Potency [19]
C[C@H]1[C@H](c2ccc(Cl)cc2)SC(=O)N1C(=O)NC1CCCCC1	inactive	inactive	inactive	inactive	61.1 µM (active)	inactive	inactive	61.1 µM (active)	inactive	–	–	–	–	–	–	–	–	–	–	–
CC1CN1 (stereo unspecified)	inactive	inactive	–	–	inactive	inactive	inactive	inactive	inactive	inactive	inactive	inactive	inactive	inactive	inactive	–	–	–	–	–
COc1cnc(OC)n2nc(NS(=O)(=O)c3c(OCC(F)F)cccc3C(F)(F)F)nc12	–	inactive	–	–	inactive	inactive	inactive	inactive	inactive	inactive	inactive	inactive	inactive	inactive	inactive	inactive	inactive	inactive	–	–
Nc1cc(Cl)ccc1Cl	–	inactive	–	–	inactive	inactive	–	–	inactive	inactive	inactive	inactive	–	–	–	inactive	inactive	inactive	–	–
BrCCCBr	–	inactive	inactive	inactive	inactive	inactive	–	–	inactive	–	inactive	inactive	–	–	inactive	inactive	inactive	inactive	inactive	inactive
O=[N+]([O-])C(Br)Br	inactive	inactive	inactive	inactive	inactive	inactive	–	–	inactive	inactive	inactive	inactive	–	–	–	–	–	–	–	inactive
O=S(=O)(NS(=O)(=O)C(F)(F)F)C(F)(F)F	–	inactive	–	–	–	inactive	–	–	inactive	inactive	inactive	–	–	–	–	inactive	inactive	inactive	–	–
C[C@]12C/C(=C/O)C(=O)C[C@@H]1CC[C@@H]1[C@@H]2CC[C@@]2(C)[C@H]1CC[C@]2(C)O	–	inactive and 44.1 µM (active)	–	–	29.8 µM (active) and 55 µM (active)	inactive	674 nM [inconclusive] (active) and 783 nM [inconclusive] (active)	inactive	inactive	inactive	inactive and 61.7 µM (active)	inactive	inactive	211 nM (active) and 97.8 nM (active)	inactive	29.8 µM (active)	49 µM (active)	13.3 µM (active) and 15.5 µM (active)	–	–
NC1CCC(CC2CCC(N)CC2)CC1 (stereo unspecified)	inactive	inactive	–	–	inactive	inactive	inactive	inactive	–	47.7 µM (active)	inactive	inactive	–	inactive	inactive	–	–	–	–	–
Clc1ccc(C(c2ccc(Cl)cc2)C(Cl)Cl)cc1	–	inactive	–	–	24.7 µM (active) and 43.3 µM (active)	inactive	inactive	inactive	inactive	inactive	24.7 µM (active) and 68.6 µM (active)	inactive	inactive	–	62.1 µM (active) and inactive	39.2 µM (active) and 19.3 µM (active)	17.5 µM (active) and 3.86 µM (active)	27.8 µM (active) and 10.9 µM (active)	–	–
CC(Cc1ccc(OCC(=O)O)cc1)NCC(O)c1csc(C(F)(F)F)n1 (stereo unspecified)	–	inactive	–	–	inactive	inactive	inactive	inactive	inactive	–	inactive	77 µM (active)	inactive	inactive	inactive	inactive	inactive	inactive	–	–
O=C1C[C@@H]2OCC=C3CN4CC[C@]56c7ccccc7N1[C@H]5[C@H]2[C@H]3C[C@H]46	–	inactive	–	–	inactive	inactive	–	–	inactive	inactive	inactive	inactive	–	–	inactive	26.6 µM (active)	inactive and 26.6 µM (active)	inactive and 29.8 µM (active)	–	–
CC1CCCC1	–	inactive	–	–	inactive	inactive	–	–	inactive	inactive	inactive	inactive	–	–	inactive	inactive	inactive	inactive	–	–
O.O.O.O.O.O.O=S(=O)([O-])[O-].[Ni+2]	inactive	inactive	–	–	–	inactive	–	–	inactive	inactive	inactive	–	–	–	inactive	–	–	–	–	–
COP(=S)(NC(C)C)Oc1ccc(C)cc1[N+](=O)[O-] (stereo unspecified)	–	inactive	–	–	inactive	inactive	5.49 µM [inconclusive] (active)	38.6 µM (active)	inactive	–	–	inactive	–	1.93 µM (active)	–	54.5 µM (active)	–	61.1 µM (active)	–	–
S=C=NCCc1ccccc1	–	inactive	–	inactive	–	inactive	inactive	–	inactive	–	–	inactive	inactive	54.6 µM (active)	inactive	inactive	–	inactive	inactive	inactive
